# Sampled rows, rich in hits. Any-hit rate of the full collection: about 2.1%.
# D2 PAM-1: positively modulates the human D2 dopamine receptor allosterically | hit rate 0.34% among 340,000 | potentiation, % at 10 µM | P14416 | HEK293 T-REx D2, calcium flux, EC20 dopamine potentiation | AID 485347;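 active = potentiation over 3 SD above the plate norm, cut at about 30% in these data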
# Target sequence (P14416 whole entry, looked up): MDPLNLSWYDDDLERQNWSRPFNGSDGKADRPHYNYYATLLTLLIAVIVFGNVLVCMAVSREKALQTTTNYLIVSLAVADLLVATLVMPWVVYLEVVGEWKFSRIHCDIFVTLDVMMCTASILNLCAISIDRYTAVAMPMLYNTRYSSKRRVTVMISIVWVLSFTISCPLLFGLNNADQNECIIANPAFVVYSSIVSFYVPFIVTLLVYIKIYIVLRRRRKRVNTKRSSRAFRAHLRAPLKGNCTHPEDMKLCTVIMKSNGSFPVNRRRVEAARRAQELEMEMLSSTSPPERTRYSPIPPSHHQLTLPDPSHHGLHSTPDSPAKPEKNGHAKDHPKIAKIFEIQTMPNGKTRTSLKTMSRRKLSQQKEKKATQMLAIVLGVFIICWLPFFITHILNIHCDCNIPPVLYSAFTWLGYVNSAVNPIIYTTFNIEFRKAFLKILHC
#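 Primary screen. Calcium kinetics in induced HEK293 T-REx D2 cells: compound pre-addition 180 s, EC20 dopamine, 180 s more.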
# D2 PAM-2: positive allosteric modulators of human D2 dopamine receptor. P14416. DiscoveRx D2 beta-arrestin cells, luminescence, 90 min; 100% = 57 uM dopamine signal. potentiation, % (no concentration beside the values). hit rate 0.23% among 360,000. AID 624464; in the data active = potentiation above about 50%
#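 PathHunter D2 cells, attached overnight at 37 deg C, received compound in DMSO plus dopamine at EC20 (50 nM final) for 90 min at 37 deg C. Beta-arrestin recruitment was read as luminescence after 1 h with detection reagent at ambient temperature.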
# D2 ag-1: activates the human D2 dopamine receptor. P14416. HEK293 T-REx D2 cells, calcium flux agonist mode. activation, % at 2 µM. hit rate 0.53% among 340,000;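 active = activation over 3 SD above normal in the single-dose calcium agonist read, cut at about 30% in these data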
#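 Tetracycline-induced HEK293 Trex cells with D2 receptor force-coupled to calcium signaling, plated overnight at 30 C and loaded with no-wash calcium dye. Calcium flux read kinetically for 180 s after compound addition; responses flag agonists.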
# D2 ag-2: agonists of human D2 dopamine receptor (beta-arrestin). hit rate 0.084% among 360,000. P14416. activation, % (test concentration not listed). DiscoveRx PathHunter D2 beta-arrestin, luminescence, 90 min; 100% = 57 uM dopamine signal; in the data active = activation above about 40%
#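 DiscoveRx PathHunter D2 beta-arrestin cells (2,100/well) attached overnight, then compound-stimulated 90 min at 37 C in HBSS/10 mM HEPES/0.1% Tween-20 buffer; beta-galactosidase complementation read by luminescence after 1 h at ambient temperature. Dopamine 57 uM final (EC100) as control.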
# LDHA block: inhibitors of human lactate dehydrogenase A | purified LDHA, NADH/diaphorase-resazurin fluorescence; active compounds read low | activity change, % (values are at about 110 or 230 µM) | hit rate 0.15% among 480,000 | AID 1347041; in the data active = activity change below about -30%
#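 Human LDH5 at 2 nM final in Tris HCl pH 7.4 with 0.06 mM NADH and 0.2 mM pyruvate, reacted 5 minutes at room temperature. Remaining NADH coupled via diaphorase/resazurin; resorufin fluorescence read at 0 and 20 minutes, normalized to enzyme-free and DMSO wells.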
# D2 antagonist: antagonizes the human D2 dopamine receptor. P14416. HEK293 TREx D2 cells, calcium flux, dopamine EC80. inhibition, % at 10 µM. hit rate 2% among 340,000; in the data active = inhibition above about 30%; inactive = below that, where a call was filed
#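 Tetracycline-induced HEK293 TREx cells expressing D2 receptor forced-coupled to calcium signalling, loaded with no-wash calcium dye. Compounds added and calcium flux read 180 s, then dopamine added at EC80 and read a further 180 s.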
# A number is an active result; n = inactive; x = no result shown.
SMILES,D2 PAM-1,D2 PAM-2,D2 ag-1,D2 ag-2,LDHA block,D2 antagonist
COc1ccc(-c2nc(C(=O)N3CCN(c4ccc(C(C)=O)cc4)CC3)cs2)cc1OC,x,x,x,x,n,x
Cc1ccc(-c2cc(C(=O)O)c3cccc(Cl)c3n2)s1,x,x,x,x,n,x
Cc1ccc(C)c(OCCC(=O)OCC(=O)N2c3ccccc3NC(=O)C2(C)C)c1,n,n,n,n,n,42.3
CC(C)c1cc(C(N)=O)c(NC(=O)Cc2c(F)cccc2Cl)s1,x,x,x,x,n,x
CCN(c1ccccc1)S(=O)(=O)c1ccc(OC)c(NC(=O)c2nn(C)c(=O)c3ccccc23)c1,x,x,x,x,n,x
CCOc1ccc(OCCNC2CCCC2)cc1,n,n,n,n,n,n
O=C(Nc1cc([N+](=O)[O-])ccc1O)c1ccc2c(c1)C(=O)N(Cc1ccco1)C2=O,n,n,n,n,-56,n
O=C(CNC(=O)c1ccco1)NCC(=O)OCC(=O)c1ccc(Cl)c([N+](=O)[O-])c1,38,n,n,n,n,n
CCc1ccc(OCc2n[nH]c(=S)n2Cc2ccccc2)cc1,x,n,x,n,n,x
O=C(Cc1ccccc1)N1CCN(C(=O)c2cccs2)CC1,n,n,n,n,n,n
CCCN1CNC(=S)N(c2ccc(C(=O)OCC)cc2)C1,n,n,n,n,n,n
O=c1c2ccccc2sn1-c1ccccc1F,x,x,x,n,-52,x
NS(=O)(=O)c1cc(Br)c2c(c1)S(=O)(=O)NCN2,x,n,x,n,-37,x
COc1cc(C(C)=O)ccc1SCC(=O)O,x,x,x,x,n,x
COc1cc(NS(=O)(=O)c2ccc(NC(=O)/C(=C\c3ccccc3OC)NC(=O)c3ccccc3)cc2)nc(OC)n1,n,n,n,n,n,32
CCn1c(N2CCC(C(=O)Nc3ccc(C(C)C)cc3)CC2)cc(=O)n(C)c1=O,x,x,x,x,n,x
Nc1c(C(=O)Nc2cc(Cl)cc(Cl)c2)sc2nc(-c3ccncc3)ccc12,x,x,x,x,-31.6,x
O=C(CSc1nccn1-c1ccc(F)cc1)Nc1ccc2c(c1)OCO2,39,n,n,n,n,n
NS(=O)(=O)c1ccc(CCNC(=O)COC(=O)CCN2C(=O)C3CC=CCC3C2=O)cc1 (stereo not given),n,n,n,n,n,n
Cn1c(=O)c2sccc2n2c(CCCC(=O)Nc3ccc(F)cc3F)nnc12,32.4,n,n,n,n,n
CC(C)Cc1cc(CN2CCCC(CO)(Cc3cccc(Cl)c3)C2)[nH]n1 (stereo not given),n,n,n,n,n,53
Clc1ccccc1N/N=C/C(Br)=C/c1ccccc1,x,x,x,x,n,x
COC(=O)c1cc(NC(=O)CN(c2ccccc2OC)S(=O)(=O)c2ccccc2)ccc1Cl,n,n,n,n,n,36
COc1ccc2c(C)c(CCC(=O)Nc3c(C)cccc3C)c(=O)oc2c1,x,x,x,x,n,x
CC(C)c1c(C(=O)N/N=C/c2ccc3c(c2)OCO3)nnn1-c1nonc1N,n,n,n,n,n,n
SMILES,D2 PAM-1,D2 PAM-2,D2 ag-1,D2 ag-2,LDHA block,D2 antagonist
COc1cccc(NC(=O)C(Cc2ccc(OC)cc2OC)c2nn[nH]n2)c1 (stereo not given),x,x,x,x,n,x
COc1cccc(/C=C/C(=O)Oc2ccc(C#N)cc2OC)c1,x,x,x,x,n,x
COc1ccccc1N(CC(O)Cn1ccnc1C)S(=O)(=O)c1ccc(C)cc1 (stereo not given),n,n,n,n,n,67.2
NNC(=O)CN1C(CN2CCOCC2)=Nc2ccc(Br)cc2C1c1ccccc1 (stereo not given),n,n,n,n,n,83
CNC(=O)c1ccccc1NC(=O)c1ccco1,33.6,n,n,n,n,n
Cc1cccc(CCN2C(Nc3ccccc3)=NC[C@@H]2CC(C)C)c1,n,n,60,n,n,70
O=C1CC(C(=O)Nc2ccc(F)c(Cl)c2)N=C(N2CCCCC2)N1 (stereo not given),n,n,n,n,n,30
Cc1cc(NC(=S)N(CCN2CCCCC2)Cc2ccco2)ccc1Cl,n,n,n,n,n,35
NCc1ccc(C(=O)N2CCCC2)cc1,x,x,x,x,n,x
O=C(NNC1=Nc2cccc3cccc1c23)c1ccc(Br)cc1,n,n,n,n,n,83
O=C(NCc1ccccn1)c1ccc(OC2CCN(Cc3ccccc3)CC2)cc1,n,n,n,n,n,n
CCOC(=O)N1CCC(NCCNC(=O)c2ccc(F)cc2)CC1,n,n,n,n,n,66

# High-throughput results as filed in PubChem.
